How the values were obtained:
Format in all cases: functional
Plasmodium falciparum [1] = assay: GSK_TCMDC: Inhibition of Plasmodium falciparum 3D7 in whole red blood cells, using parasite LDH activity as an index of growth. Test compounds present at 2uM
Plasmodium falciparum [2] = assay: GSK_TCMDC: Inhibition of Plasmodium falciparum Dd2 in whole red blood cells, using parasite LDH activity as an index of growth. Test compounds present at 2uM
HepG2 = assay: GSK_TCMDC: Percent inhibition of human HepG2 cell line. Test compounds present at 10uM.

## Cc1[nH]c(C)c([N+](=O)[O-])c(=O)c1-c1ccc(Oc2ccc(OC(F)(F)F)cc2)cc1
Plasmodium falciparum [1]
  Inhibition: 97%
Plasmodium falciparum [2]
  Inhibition: 97%
HepG2
  Inhibition: 0%

## CCCN1CCN(CC(O)CNC(=O)Nc2ccc(Cl)cc2)CC1.O=C(O)C(F)(F)F (stereo not given)
Plasmodium falciparum [1]
  Inhibition: 100%
Plasmodium falciparum [2]
  Inhibition: 100%
HepG2
  Inhibition: 6%

## COCCN(C)CCCOc1cc2c(cc1OC)ncn2-c1cc(OCc2ccccc2C(F)(F)F)c(C(N)=O)s1.Cl
Plasmodium falciparum [1]
  Inhibition: 98%
Plasmodium falciparum [2]
  Inhibition: 49%
HepG2
  Inhibition: 24%

## Cc1noc(C)c1-c1cccc(CNCc2cccc(-c3ccc(-c4nc5ccccc5[nH]4)cc3)c2)c1.O=C(O)C(F)(F)F
Plasmodium falciparum [1]
  Inhibition: 100%
Plasmodium falciparum [2]
  Inhibition: 76%
HepG2
  Inhibition: 27%

## Nc1c(Cl)cc(C(O)CNCCCCCCOCCc2ccc(CO)s2)cc1Cl.O=C(O)/C=C/C(=O)O (stereo not given)
Plasmodium falciparum [1]
  Inhibition: 86%
Plasmodium falciparum [2]
  Inhibition: 71%
HepG2
  Inhibition: 1%

## COc1ccc(-c2cccc(NC(=O)c3cccc(F)c3)c2)cc1CN1CCCN(C)CC1.O=C(O)C(F)(F)F
Plasmodium falciparum [1]
  Inhibition: 100%
Plasmodium falciparum [2]
  Inhibition: 78%
HepG2
  Inhibition: 42%

## COC(=O)c1cccc(CNCc2ccc(-c3ccc(-c4nc5cc(F)ccc5[nH]4)s3)cc2)c1.O=C(O)C(F)(F)F
Plasmodium falciparum [1]
  Inhibition: 100%
Plasmodium falciparum [2]
  Inhibition: 82%
HepG2
  Inhibition: 4%

## CCCCN1CCCN(Cc2cccc(NC(=O)c3ccc(-c4ccccc4)cc3)c2)CC1.O=C(O)C(F)(F)F
Plasmodium falciparum [1]
  Inhibition: 92%
Plasmodium falciparum [2]
  Inhibition: 8%
HepG2
  Inhibition: 19%

## O=C(Nc1ccc(CN2CCOCC2)cc1)c1ccc(-c2ccc(Br)cc2)o1
Plasmodium falciparum [1]
  Inhibition: 92%
Plasmodium falciparum [2]
  Inhibition: 0%
HepG2
  Inhibition: 3%

## CCCCC(=O)Nc1nonc1-c1ccc(OCC)c(OCC)c1
Plasmodium falciparum [1]
  Inhibition: 100%
Plasmodium falciparum [2]
  Inhibition: 95%
HepG2
  Inhibition: 9%
